Out of some 65,000 compounds screened, about 2,100 (3.2%) showed an effect of 50% or more. The median lay at about -52%. This excerpt belongs to a sample that is enriched for strong results.

Drawing on ChEMBL document CHEMBL4513216, “Probing the Open Global Health Chemical Diversity Library for Multistage-Active Starting Points for Next-Generation Antimalarials” (ACS Infect Dis, 2020), this text covers INHIBITION for 50 compounds.

This experiment deals with Plasmodium falciparum. The experiment can be described thus: Screen against P. falciparum Asexual Blood Stage (ABS), at 5uM. The format is functional, Dd2. The conditions noted are these: tested at 5 uM.
Consider `Cc1noc(C)c1CN1CCO[C@H]2CN(Cc3nccn3C)C[C@H]21`, for which the INHIBITION is given as -35.4%.

Take `NCC1(c2cccc(C(F)(F)F)c2)CC1`: the INHIBITION was -97.7%.

Take `Oc1cccc2ccc(CN3CCC4(CCNCC4)C3)nc12`: the INHIBITION was 89.9%.

On to `c1cc(CNCc2ccnc(N3CCCC3)c2)c2c(c1)OCCCO2`, for which the INHIBITION is -20.5%.

Take `CCc1noc(CC)c1CC(=O)N1CCCC(N2CCCCC2)C1` (stereo not given): the INHIBITION came out at -22.8%.

Consider `c1cncc(CO[C@H]2CN(Cc3ccco3)[C@@H]3COC[C@H]23)c1`, for which the INHIBITION stood at -14.4%.

In the case of `CN(C)Cc1cncc2c1CCN(C1CCOCC1)C2`, the INHIBITION was -179%.

For the compound `CN(C)C[C@@H]1C[C@@H]2CN(c3ncc(F)cn3)CC[C@@H]2N1C`, the INHIBITION is 12.3%.

Take `c1ccc(CN2CCN3C[C@H](Oc4cncnc4)C[C@H]3C2)nc1`: the INHIBITION is -102%.

For `CCN1CCCC(CNC(=O)C2(c3cc(C)cc(C)c3)CCC2)C1` (stereo not given), the INHIBITION is reported as 75.8%.

`COc1ccc(CN2C[C@H]3CCC[C@@H](CN(C)C)[C@H]3C2)cn1`: the INHIBITION was 50%.

In the case of `CCCN1CCCC(O)(c2nc(C)c(COc3ccccc3)s2)CC1` (stereo not given), the INHIBITION came to 83.2%.

Take `Cn1cc(C2NC3(CCCC3)C(=O)N2CC2CC2)c(=O)n(C)c1=O` (stereo not given): the INHIBITION was -43.9%.

As to `Cn1cc(N2CC[C@@H]3CN(Cc4ccncc4)C[C@H]3C2=O)cn1`, the INHIBITION is on record as -102%.

With `Cc1ccc(CN2C[C@@H]3CCN(Cc4ccncc4)C(=O)[C@H]3C2)s1`, the INHIBITION worked out at -13.4%.

As for `CCS(=O)(=O)N[C@@H]1CN(Cc2cc(C)on2)C[C@@H]2CCCO[C@@H]21`, the INHIBITION is on record as -96%.

Regarding `O=C(C1CCC1)N1CCC2(CC1)OCCO2`, the INHIBITION was determined as -22.7%.

Regarding `Cc1nc(NCCC23CCCN2CCC3)cc(C2CCNCC2)n1`, the INHIBITION is on record as -50.1%.

In the case of `O=C1N(Cc2cccc(F)c2)CCC12CCCNC2` (stereo not given), the INHIBITION is given as -20.3%.

For the compound `O=S1(=O)CCC(n2cc(C3=CCN(CCN4CCCCC4)CC3)cn2)C1` (stereo not given), the INHIBITION is 12.6%.

Take `CN1CCN(S(=O)(=O)c2cccc(F)c2)Cc2cccnc21`: the INHIBITION is on record as -37.8%.

In the case of `CC(NCC1CCN(CCO)CC1)c1ccc(Cl)cc1` (stereo not given), the INHIBITION was found to be 93.9%.

Regarding `CCN(CC)C(=O)c1ccc(NC(=O)CNc2ccc(Br)cc2F)cc1`, the INHIBITION is -171%.

Turning to `CCCn1cc(C(=O)NCCCC(N)=O)c2ccccc21`, the INHIBITION is reported as -75%.

As for `Cc1cccc(CN2C[C@@H]3CCCO[C@@H]3[C@H](NS(C)(=O)=O)C2)n1`, the INHIBITION is -63.9%.

`c1cncc(OC[C@@]23CCC[C@@H]2CN(C2CCOCC2)C3)c1`: the INHIBITION is reported as 3.99%.

With `Cc1noc(C)c1CN1C[C@@H]2COC[C@H](C(=O)N3CCCO3)[C@@H]2C1`, the INHIBITION was -23.5%.

In the case of `CCCN1CCC(NC(=O)c2ccc(F)cc2I)CC1`, the INHIBITION is 71.1%.

For `CCc1nnc(NC(=O)CCN2CC=C(c3cnn(C)c3)CC2)s1`, the INHIBITION was found to be -25.3%.

As to `COc1ccc(CCN)cc1-c1ccc(S(C)(=O)=O)cc1`, the INHIBITION was determined as 21.8%.

As to `O=C(NCc1ccccn1)[C@H]1COC[C@H]2CN(C3CCCC3)C[C@H]21`, the INHIBITION is on record as -109%.

With `CC(=O)N1CCC(CCNC(C)Cc2ccc(F)cc2)CC1` (stereo not given), the INHIBITION is -0.762%.

Take `Cc1cc(C)c2cc(CNC3CCCCC3)c3nn(C)c(=O)n3c2c1`: the INHIBITION worked out at 79.7%.

As for `COCCN(C)C(C)Cc1ccccc1OC` (stereo not given), the INHIBITION is recorded as 23.6%.

Regarding `O=C([C@@H]1Cc2[nH]cnc2CN1Cc1cc2ccccc2o1)N1CCCC1`, the INHIBITION came to 95%.

As for `CC(C)N1CCOCC2(CN(Cc3ccccn3)CCO2)C1` (stereo not given), the INHIBITION is -62.4%.

In the case of `NCCn1nc(C2CCN(Cc3ccccc3Cl)C2)c2nccnc21` (stereo not given), the INHIBITION is listed as 80.1%.

`CN(CC1CCN(CCO)CC1)CC(O)c1ccc(F)c(F)c1` (stereo not given): the INHIBITION was determined as 76.5%.

As to `CNC(=O)[C@@]12CCCN(c3ncccn3)[C@@H]1CN(C)C2`, the INHIBITION is listed as -69.8%.

For `Cc1[nH]c2ccc(CNC3CCN(Cc4ccccn4)CC3)cc2c1C`, the INHIBITION is 93.6%.

For `O=C(c1ccncc1)N1CCN2C[C@H](Oc3cncnc3)C[C@H]2C1`, the INHIBITION is recorded as -105%.

Consider `CC(C)NC(=O)N1CCOC2(CNC2)C1`, for which the INHIBITION is -131%.

On to `O=C1C[C@H]2[C@@H](CCN2Cc2ccccn2)N1Cc1cccnc1`, for which the INHIBITION was -99.2%.

In the case of `CN(C)C(=O)[C@@H]1CC[C@@H]2[C@@H](CCN2Cc2ccccn2)O1`, the INHIBITION is recorded as -97.6%.

As to `CC(C)Nc1ccnc(N2Cc3cnc(C(C)(C)C)nc3C2)n1`, the INHIBITION is 50.1%.

In the case of `Cc1cc(-c2cc(S(=O)(=O)N3C[C@H](C4CC4)[C@@H](N)C3)c(C)s2)on1`, the INHIBITION is listed as 71.2%.

As to `CCS(=O)(=O)NC[C@]12COC[C@H]1CN(Cc1ccncc1)C2`, the INHIBITION was -65.2%.

For the compound `COC[C@H]1CC[C@@H]2[C@@H](CCN2Cc2ccco2)O1`, the INHIBITION is listed as -128%.

Regarding `CCc1ccc2nc(NCCCN(CCO)CCO)cc(C)c2c1`, the INHIBITION worked out at 83.4%.

With `Cc1cc(CN2C[C@@H]3CCCO[C@@H]3[C@H](N(C)C(C)C)C2)no1`, the INHIBITION is listed as -18.2%.
